We go through two compounds from PubChem BioAssay (EPA / NIEHS).

Results filed as inconclusive are left out. The source holds several records for some structures; these can differ, active in one and inactive in another. Active and inactive are the calls of the source. How the source made its calls: active means hit-call score of the fitted dose curve at least 0.9, where 1 is the maximum; inconclusive means response in the unintended direction; inactive means score below 0.9.

For test [1], the system named is turtle Androgen Receptor (AR), gene 101947425. As to the kind of experiment: ATG_trAR_XSP2: Attagene TRANS-FACTORIAL Multi-Species (XSP2) HepG2 Assay for turtle Androgen Receptor (AR) (AID 2283815).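 On AC50: potency for gain of reporter signal meaning activation above DMSO baseline.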 Summed up: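 HepG2 cells transiently transfected with GAL4-UAS reporter units for chimeric NR-Gal4 receptors; 24 h dosing in presence of 3 nM 6-alpha-fluorotestosterone and 1.5 nM norgestrel. Reporter mRNA by RT-PCR and capillary electrophoresis, gain of signal versus DMSO.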

Test [2] is described as follows: ATG_M_19_XSP2: Attagene TRANS-FACTORIAL Multi-Species (XSP2) HepG2 Assay for M32 Transcription Factor (Internal Marker) (AID 2283822). In a few lines:
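Internal background marker in a multi-species nuclear receptor TRANS panel: transfected HepG2 cells exposed 24 h, with 3 nM 6-alpha-fluorotestosterone and 1.5 nM norgestrel present. Readout is RT-PCR of reporter transcripts resolved by capillary electrophoresis, gain-of-signal versus DMSO.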

Regarding `O=S(=O)(c1ccc(O)cc1)c1ccc(O)cc1`, in test [1], the half-maximal activity concentration (AC50) was 27 µM (active) and the compound was classed as inactive.
For `CCC(C)(C)c1ccc(O)cc1`, in test [2], the call was inactive.
